A short description of assay [1]: TOX21_p53_BLA_p2_viability: Viability Assessment in the Tox21 HCT-116 p53 Agonism Beta-lactamase Assay, Phase 2 (AID 2283591).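 Note: compound exposure lasted 16 h at 37 °C; actives lower the ATP signal meaning cytotoxicity.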 The essentials: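 HCT116 p53-bla cells, 4000/well, dosed after 5 h plating (217-fold dilution of DMSO stocks) and incubated 16 h at 37C. Viability taken as cellular ATP by CellTiter-Glo luminescence after 30 min RT; signal loss marks cytotoxicity.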

Assay [2] concerns the target Cellular tumor antigen p53 (Homo sapiens) (UniProt P04637). Kind of assay: TOX21_p53_BLA_p2_ratio: Tox21 HCT-116 p53 Agonism Beta-lactamase Assay, Ratio, Phase 2 (AID 2283592). The essentials:
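DMSO-normalized, positive-direction endpoint derived from the 460 nm/530 nm FRET ratio in HCT116 p53 beta-lactamase reporter cells exposed 16 h at 37C and loaded with CCF4-AM for 2 h.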

The nature of assay [3]: TOX21_p53_BLA_p3_viability: Viability Assessment in the Tox21 HCT-116 p53 Agonism Beta-lactamase Assay, Phase 3 (AID 2283593).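 Note: cells exposed to compound for 16 h before reading.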 An outline of the steps: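 HCT116 cells, 4000/well, dosed 5 h after plating by pin transfer (217-fold dilution from DMSO stock) and incubated 16 h at 37C, 5% CO2. Viability read as ATP luminescence with CellTiter-Glo after 30 min at room temperature.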

The target in assay [4] is Cellular tumor antigen p53 (Homo sapiens) (UniProt P04637). Kind of assay: TOX21_p53_BLA_p3_ratio: Tox21 HCT-116 p53 Agonism Beta-lactamase Assay, Ratio, Phase 3 (AID 2283596). The essentials: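 Cells were seeded at 4000/well, rested 5 h at 37C, then dosed with DMSO compound solutions (217-fold dilution) for 16 h. CCF4-AM substrate was loaded for 2 h at room temperature, and the 460/530 nm emission ratio was fitted for gain of signal versus DMSO.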
Cellular tumor antigen p53 (Homo sapiens), sequence (P04637 whole entry, looked up): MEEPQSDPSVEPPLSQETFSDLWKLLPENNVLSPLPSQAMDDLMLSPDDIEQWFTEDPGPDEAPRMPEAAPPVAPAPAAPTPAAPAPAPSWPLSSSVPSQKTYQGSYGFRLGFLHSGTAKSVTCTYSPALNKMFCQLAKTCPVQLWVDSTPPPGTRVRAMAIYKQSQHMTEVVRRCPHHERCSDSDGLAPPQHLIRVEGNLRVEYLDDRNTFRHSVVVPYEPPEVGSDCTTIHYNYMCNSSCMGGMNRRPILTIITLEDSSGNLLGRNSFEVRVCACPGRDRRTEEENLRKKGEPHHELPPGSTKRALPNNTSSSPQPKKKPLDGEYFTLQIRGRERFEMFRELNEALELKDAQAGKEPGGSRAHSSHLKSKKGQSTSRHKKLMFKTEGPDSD

A short description of assay [5]: TOX21_p53_BLA_p4_viability: Viability Assessment in the Tox21 HCT-116 p53 Agonism Beta-lactamase Assay, Phase 4 (AID 2283597).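 Note: hits lower the luminescence signal meaning cytotoxicity.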 The essentials:
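In this multiplexed secondary endpoint, HCT116 cells (4000 per well, compound at 5 h, 16 h treatment) received CellTiter-Glo after the beta-lactamase read. Luminescence after 30 min RT reflects ATP, and falling signal marks cytotoxicity.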

Assay [6] deals with Cellular tumor antigen p53 (Homo sapiens) (UniProt P04637). Kind of assay: TOX21_p53_BLA_p4_ratio: Tox21 HCT-116 p53 Agonism Beta-lactamase Assay, Ratio, Phase 4 (AID 2283601). An outline of the steps:
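HCT-116 p53 beta-lactamase reporter cells (4000/well) preincubated 5 h, then compound (217-fold dilution of DMSO stock) for 16 h at 37C. CCF4-AM substrate added 2 h at room temperature; 460/530 nm emission ratio fitted upward versus DMSO.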

The nature of assay [7]: TOX21_p53_BLA_p5_viability: Viability Assessment in the Tox21 HCT-116 p53 Agonism Beta-lactamase Assay, Phase 5 (AID 2283600). The essentials:
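Here cell health was gauged by ATP levels in wells holding 4000 cells, each treated 16 h with DMSO-delivered compounds at 217-fold dilution; reduced luminescence marked toxicity.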

The target in assay [8] is Cellular tumor antigen p53 (Homo sapiens) (UniProt P04637). Kind of assay: TOX21_p53_BLA_p5_ratio: Tox21 HCT-116 p53 Agonism Beta-lactamase Assay, Ratio, Phase 5 (AID 2283599). An outline of the steps: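 HCT-116 p53-bla cells (4000/well) plated 5 h, dosed with compound (217-fold DMSO dilution) for 16 h at 37 C; CCF4-AM substrate 2 h at room temperature. Activity is the 460/530 nm emission ratio (405 nm excitation), fitted in gain-of-signal direction versus DMSO.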

Each structure is given as a SMILES string. Records with an inconclusive call do not appear. Calls of active or inactive are those of the source. Rule for the calls: active = hit-call score of the fitted dose curve at least 0.9, where 1 is the maximum; inconclusive = response in the unintended direction; inactive = score below 0.9.

In the case of `C[N+]1(C)[C@@H]2CC(OC(=O)C(O)(c3cccs3)c3cccs3)C[C@H]1[C@@H]1O[C@@H]12` (some centres undefined), the outcome in assay [1], in assay [2], in assay [3], in assay [4], in assay [5] and in assay [6] was inactive.
For `O=C[C@H](O)[C@@H](O)[C@@H](O)[C@H](O)CO`, the call in assay [1], in assay [2], in assay [3], in assay [4], in assay [5] and in assay [7] was inactive. In addition, the result in assay [6] was inactive.
As to `CCCCCCCCS(=O)(=O)Cl`, the compound was called inactive in assay [1], in assay [2], in assay [3], in assay [4], in assay [5] and in assay [7]. Besides, the outcome in assay [6] was inactive.
With `CC(=O)Oc1ccc(C(=C2CCCCC2)c2ccc(OC(C)=O)cc2)cc1`, the outcome in assay [1], in assay [2], in assay [3], in assay [4], in assay [5] and in assay [6] was inactive.
For the compound `CC(C)NNC(=O)c1ccncc1`, the outcome in assay [1], in assay [2], in assay [3], in assay [4], in assay [5] and in assay [7] was inactive. Moreover, in assay [6], the result was inactive.
On to `CC(C)(C(=O)O)c1ccc(C(O)CCCN2CCC(C(O)(c3ccccc3)c3ccccc3)CC2)cc1` (centres undefined), for which the call in assay [1], in assay [2], in assay [3], in assay [4], in assay [5] and in assay [7] was inactive. For the same compound, in assay [6], the result was inactive.
As to `CC(C)(C)C(=O)OCOC(=O)C1N2C(=O)CC2S(=O)(=O)C1(C)C` (centres undefined), the call in assay [1], in assay [2], in assay [3], in assay [4], in assay [5] and in assay [6] was inactive.
Take `CCCCCCCCCCCCCCCCCC(=O)[O][Al]`: the result in assay [1], in assay [2], in assay [3], in assay [4], in assay [8] and in assay [7] was inactive. Moreover, in assay [6], the outcome was inactive.
Take `NC[C@@H]1CC[C@@H](N)[C@@H](O[C@H]2[C@H](O)[C@@H](O[C@H]3O[C@H](CO)[C@@H](O)[C@H](N)[C@H]3O)[C@H](N)C[C@@H]2N)O1`: the outcome in assay [1], in assay [2], in assay [3], in assay [4], in assay [8] and in assay [7] was inactive. Besides, the result in assay [6] was inactive.
Take `O=C(CCBr)N1CCN(C(=O)CCBr)CC1`: the compound was called inactive in assay [1], in assay [2], in assay [3], in assay [4], in assay [8] and in assay [7]. Besides, the outcome in assay [6] was inactive.
On to `NC(=O)c1ccc([N+](=O)[O-])cc1`, for which the compound was classed as inactive in assay [1], in assay [2], in assay [3], in assay [4], in assay [8] and in assay [7].
For the compound `CCCCCCCCCCOc1cc2c(=O)c(C(=O)OCC)c[nH]c2cc1OCC`, the compound was called inactive in assay [1], in assay [2], in assay [3], in assay [4], in assay [8] and in assay [7]. For the same compound, the result in assay [6] was inactive.
Turning to `COc1cc(Cc2cnc(N)nc2N)cc(OC)c1OC`, the result in assay [1], in assay [2], in assay [3], in assay [4], in assay [8] and in assay [7] was inactive.
Regarding `CN(C)CCOCCN(C)CCO`, the call in assay [1], in assay [2], in assay [3], in assay [4] and in assay [8] was inactive.
By AC50 is commonly meant the concentration giving half of the maximal activity seen. Consider `C1CCC(C(CC2CCCCN2)C2CCCCC2)CC1` (centres undefined), for which the AC50 in assay [1] was 18.2 µM (active); in assay [2], 26.5 µM (active); in assay [3], 33.3 µM (active); in assay [4], 43.1 µM (active); in assay [8] it was 43.7 µM (active); in assay [7], 34 µM (active). Moreover, in assay [6], the AC50 was 20.5 µM (active).
In the case of `CCOc1ccc2nc3cc(N)ccc3c(N)c2c1`, the call in assay [1], in assay [3] and in assay [7] was inactive. Also, the AC50 in assay [2] was 30.3 µM (active); in assay [4] it was 36.4 µM (active); in assay [8], 43.5 µM (active); in assay [6] it was 32.4 µM (active).
`C=C1c2cccc(O)c2C(O)=C2C(=O)[C@]3(O)C(O)=C(C(N)=O)C(=O)[C@@H](N(C)C)[C@@H]3[C@@H](O)[C@H]12`: the outcome in assay [1], in assay [2], in assay [3], in assay [4], in assay [8] and in assay [7] was inactive. Moreover, the outcome in assay [6] was inactive.
In the case of `CCn1cc(C(=O)O)c(=O)c2cnc(N3CCCC3)nc21`, the result in assay [1], in assay [2], in assay [3], in assay [4], in assay [8] and in assay [7] was inactive.
In the case of `O=C(O)c1cccc(C(=O)O)c1C(=O)O`, the result in assay [1], in assay [2], in assay [3], in assay [4], in assay [8] and in assay [7] was inactive. Besides, the outcome in assay [6] was inactive.
Turning to `Cc1occc1SSc1ccoc1C`, the call in assay [1], in assay [2], in assay [3], in assay [4], in assay [8] and in assay [7] was inactive.
Consider `Cc1ccccc1C#N`, for which the compound was classed as inactive in assay [1], in assay [2], in assay [3], in assay [4] and in assay [8].
`O=C1C(O)=C(O)C(=O)C(O)=C1O`: the result in assay [1], in assay [2], in assay [3], in assay [4], in assay [8] and in assay [7] was inactive.
On to `CCCn1cnc2c1c(=O)n(CCCCC(C)=O)c(=O)n2C`, for which the compound was classed as inactive in assay [1], in assay [2], in assay [3], in assay [4], in assay [8] and in assay [7].
With `C[N+](C)(C)CC(O)CC(=O)[O-]` (centres undefined), the result in assay [1], in assay [2], in assay [3], in assay [4], in assay [8] and in assay [7] was inactive. Besides, the outcome in assay [6] was inactive.
As to `Clc1ccc2cc3ccccc3cc2c1`, the outcome in assay [1], in assay [2], in assay [3], in assay [4], in assay [8] and in assay [7] was inactive.
On to `CC(C)(C)CC(=O)OCC(=O)[C@@]12OC(C)(C)O[C@@H]1C[C@H]1[C@@H]3CCC4=CC(=O)C=C[C@]4(C)[C@@]3(F)[C@@H](O)C[C@@]12C`, for which the call in assay [1], in assay [2], in assay [3], in assay [4], in assay [8] and in assay [7] was inactive. Moreover, the outcome in assay [6] was inactive.
With `CCOc1nc2cccc(C(=O)O)c2n1Cc1ccc(-c2ccccc2-c2nn[nH]n2)cc1`, the AC50 in assay [1] was 21.9 µM (active); in assay [2], 28.7 µM (active); in assay [3], 35.8 µM (active); in assay [4], 43.3 µM (active); in assay [8], 44.3 µM (active); in assay [7] it was 38.2 µM (active). For the same compound, in assay [6], the result was inactive.
As for `CCCCCCCCSCC`, the outcome in assay [1], in assay [2], in assay [3], in assay [4], in assay [8] and in assay [7] was inactive. For the same compound, the outcome in assay [6] was inactive.
Take `CC(C)C[C@@H](NC(=O)[C@@H](O)[C@H](N)Cc1ccccc1)C(=O)O`: the compound was called inactive in assay [1], in assay [2], in assay [3], in assay [4], in assay [8] and in assay [7]. In assay [6], the result was inactive.
Consider `FC(F)(F)C(Cl)Br` (centres undefined), for which the call in assay [1], in assay [2], in assay [3], in assay [4] and in assay [8] was inactive.
For `CCO[Si](C)(CCCOCC1CO1)OCC` (centres undefined), the compound was called inactive in assay [1], in assay [2], in assay [3], in assay [4] and in assay [8].

These data come from PubChem BioAssay (EPA / NIEHS).
